Records with an inconclusive call do not appear. The source made the active and inactive calls. Calls come from the whole dose curve; as a rule, active = well fitted inhibition curve with a large enough effect; inconclusive = small, poorly fitted or top-dose-only effect; inactive = flat fitted curve, though single readings scatter.
Experiment: P-glycoprotein substrates identified in KB-8-5-11 adenocarcinoma cell line, qHTS therapeutic library screen (AID 1346987); note: nearly all actives have a fitted effect of over 65% in size
Conditions: KB-8-5-11 (P-gp overexpressing) viability, CellTiter-Glo, 72 h; series mostly up to 44.5 µM; activity change, negative = cytotoxicity: at the top concentration
Outline: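 Luminescence from CellTiter-Glo, read 5 min after addition, quantified survival of KB-8-5-11 (P-gp-overexpressing) cells exposed to compounds for 72 h. AC50 was derived from concentration-response curves.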
For `CC(C(=O)O)c1ccc(N2Cc3ccccc3C2=O)cc1` (stereo not drawn), the “activity change, negative = cytotoxicity” value was -27% (inactive). In the case of `COc1cc(/C=C/C(=O)OC2CC3CCC2(C)C3(C)C)ccc1O` (stereo not drawn), the “activity change, negative = cytotoxicity” value is reported as 7.16% (inactive). For `COc1cc(/C=C/C(=O)O[C@H]2[C@H](O)[C@@H](CO)O[C@@]2(CO)O[C@H]2O[C@H](COC(=O)c3ccc(O)cc3)[C@@H](O)[C@H](O)[C@H]2O)cc(OC)c1OC`, the “outcome” value was “inactive [at 17.3 µM]”. In the case of `CC(C)c1cc2c(c(O)c1O[C@@H]1O[C@H](CO)[C@@H](O)[C@H](O)[C@H]1O)CC1(O)CCC(O)C(C)(C)C1CC2` (stereo partly drawn), the “activity change, negative = cytotoxicity” value is reported as 8.06% [at 17.3 µM] (inactive). In the case of `C/C=C(\C)C(=O)O[C@H]1[C@@H](O[C@]2(COC(=O)CC(C)C)O[C@H](COC(=O)C(C)C)[C@@H](OC(C)=O)[C@@H]2O)O[C@H](COC(C)=O)[C@@H](O)[C@@H]1O`, the “outcome” value is reported as “inactive [at 17.3 µM]”. In the case of `CC(O)CO` (stereo not drawn), the “activity change, negative = cytotoxicity” value is reported as -2.08% (inactive). In the case of `C=C(C(=O)O)[C@@H]1CC=C2CCC[C@H](C)[C@@]2(C)C1`, the “outcome” value is reported as “inactive”. In the case of `C[C@@H]1O[C@@H](O[C@@H]2[C@@H](O)[C@H](O[C@@H]3[C@@H](O)[C@@H](O)[C@H](O[C@H]4[C@H](OC(=O)[C@]56CCC(C)(C)C[C@H]5C5=CCC7[C@@]8(C)C[C@H](O)[C@H](O[C@@H]9O[C@H](C(=O)O)[C@@H](O)[C@H](O)[C@H]9O)[C@@](C)(CO)C8[C@H](O)C[C@@]7(C)[C@]5(C)CC6)OC[C@H](O)[C@@H]4O)O[C@H]3C)OC[C@H]2O)[C@H](O)[C@H](O)[C@H]1O` (stereo partly drawn), the outcome is reported as “inactive [at 9.29 µM]”. In the case of `CC1CCC2(C(=O)OC3OC(COC4OC(CO)C(O)C(O)C4O)C(O)C(O)C3O)CCC3(C)C(=CCC4C5(C)CCC(O)C(C)(C(=O)O)C5CCC43C)C2C1(C)O` (stereo not drawn), the activity change, negative = cytotoxicity is reported as 1.52% [at 9.29 µM] (inactive). With `CC1(C)CC2C(C1)C1(C)CCC13OC3(CO)C2O` (stereo not drawn) the “activity change, negative = cytotoxicity” value was 3.52% (inactive). In the case of `C[C@@H](OC(=O)/C=C/c1ccc(O)cc1)C1=C[C@]2(C=C[C@@H]3C(C(=O)O)=CO[C@@H](O[C@@H]4O[C@H](CO[C@@H]5O[C@H](CO)[C@@H](O)[C@H](O)[C@H]5O)[C@@H](O)[C@H](O)[C@H]4O)[C@@H]32)OC1=O`, the “outcome” value is reported as “inactive [at 17.3 µM]”. With `CC(=O)N(CC(C)C(=O)O)c1c(I)cc(I)c(N)c1I` (stereo not drawn) the “activity change, negative = cytotoxicity” value was -13.9% [at 17.3 µM] (inactive). In the case of `O=c1c2ccccc2nc2n1CCC2O` (stereo not drawn), the “activity change, negative = cytotoxicity” value is reported as 6.72% [at 93.4 µM] (inactive). In the case of `CC(C)C1=CC2=CCC3[C@](C)(CCC[C@@]3(C)C(=O)O)C2CC1O` (stereo partly drawn), the “activity change, negative = cytotoxicity” value is reported as 8.09% (inactive). With `C=CCSSSCC=C` the “activity change, negative = cytotoxicity” value was -19.4% (inactive). For `CC1=CC(=O)C2C(C)(C)CC(O)CC2(C)C1CO` (stereo not drawn), the “outcome” value was “inactive”. With `C=C[C@](C)(CC/C=C(\C)C(=O)O)O[C@@H]1OC[C@H](O)[C@H](O)[C@H]1O` the “outcome” value was “inactive”. With `CC(NCc1ccc(OCc2cccc(F)c2)cc1)C(N)=O` (stereo not drawn) the “activity change, negative = cytotoxicity” value was 8.1% (inactive). With `O=C(c1ccc(NS(=O)(=O)c2cccc3cccnc23)cc1)N1CCN(CC2CC2)CC1` the “activity change, negative = cytotoxicity” value was -17% (inactive). In the case of `O=C(OCc1cccc(O)c1O[C@@H]1O[C@H](CO)[C@@H](O)[C@H](O)[C@H]1O)C1(O)C(=O)C2C=CC1C1C=CC(=O)C(O)(C(=O)OCc3cccc(O)c3O[C@@H]3O[C@H](CO)[C@@H](O)[C@H](O)[C@H]3O)C21` (stereo partly drawn), the outcome is reported as “inactive [at 9.29 µM]”. In the case of `COC1CCCC/C(C)=C/C2C=C(C)C(C)C3C(CC(C)C)NC(=O)C23C(=O)C1` (stereo not drawn), the “activity change, negative = cytotoxicity” value is reported as 0.0759% [at 17.3 µM] (inactive). With `COC1(CC(C)C)NC(=O)C(O)(Cc2ccccc2)NC1=O` (stereo not drawn) the “outcome” value was “inactive”. With `O=C(c1ccc(F)cc1)C1CCN(CCn2c(=O)nc3n(c2=O)CCCC3)CC1` the “activity change, negative = cytotoxicity” value was -1.96% (inactive). With `O=C(c1ccc(C#Cc2cccc(F)c2)cn1)N1CC2CC2C1` (stereo not drawn) the “activity change, negative = cytotoxicity” value was -16.4% (inactive). With `CC(=O)c1c(C)cc(O[C@@H]2O[C@H](CO)[C@@H](O)[C@H](O)[C@H]2O)cc1O` the “outcome” value was “inactive”. In the case of `CC1CC(O)C2(C)C(C(=O)O)=CCCC2C1(C)CCc1ccoc1` (stereo not drawn), the “activity change, negative = cytotoxicity” value is reported as 1.56% (inactive). For `CC1C/C=C/C=C\CCCCC(O)C/C=C/C(=O)O1` (stereo not drawn), the “outcome” value was “inactive”. With `COc1cc(N2CCC(O)CC2)ccc1Nc1cc(Nc2ccccc2S(=O)(=O)C(C)C)c2cc[nH]c2n1` the Potency was 11.4 µM (active).

— PubChem BioAssay (NCATS)
% is set by controls: 0 for no effect and ±100 for the full control effect; potency is the fitted concentration of half-maximal effect.
